Test results from ChEMBL document CHEMBL3988442, “University of Dundee, Small-Polar-MMV Screening Library” (2021).
The campaign covered roughly 48,000 compounds. About 13,000 (27%) showed an effect of 50% or more. The list shows a part of the results.

System: Wolbachia pipientis
Assay: Anti-Wolbachia Cell-Based Screen
Type: functional
Design: scale not given: in the data most compounds retested in dose-response had high values
Conditions: 5 µM

First: CCn1nccc1C(=O)N1CCCCC1CCc1ccc(O)cc1 (stereo not drawn)
Second: OCCn1nccc1C1CCN(CCCOc2ccc(F)cc2)CC1
The “Percent Effect” value of the first is higher: 1.71% for the first, -1.646% for the second.

First: CC(NC(=O)Nc1nccs1)c1ccc(S(C)(=O)=O)cc1 (stereo not drawn)
Second: Cc1cc(CNC(=O)NC(C)c2ccc(N3CCOCC3)cc2)no1 (stereo not drawn)
The “Percent Effect” value of the first is higher: 7.495% for the first, 1.457% for the second.

Compared with CCC(C(=O)NCC1CCN(c2cnn(C)c(=O)c2)CC1)n1cccn1 (stereo not drawn), CCCC(=O)N1CCC(c2nn(C)c(=O)n2-c2ccccc2)CC1 is lower in “Percent Effect” value: 4.446% for the first, 0.6972% for the second.

Going from O=C(c1ccoc1)N1CCCn2nnc(COCC3CC3)c2C1 to CC(C)[C@H]1COC(=O)N1CC(=O)N1CCCN(C(=O)c2ccoc2)CC1, the “Percent Effect” value falls from -7.176% to -24.24%.

Compared with O=C(C1CCC1)N1CCc2[nH]cnc2C12CCN(C1CCOCC1)CC2, O=C(NCCc1c[nH]cn1)C1CCCN(C2CCOCC2)C1 (stereo not drawn) is lower in “Percent Effect” value: 2.513% for the first, -7.633% for the second.

First: CN1CCN(Cc2nc3c(s2)CCCC3)[C@H]2CS(=O)(=O)C[C@H]21
Second: COCCN1CC2(CCCN(Cc3cc(=O)c(OC)co3)C2)CCC1=O (stereo not drawn)
The “Percent Effect” value of the first is lower: -12.07% for the first, 3.181% for the second.

First: CC(C)(C)c1nnc(CN2CCN(CC(O)c3ccccc3)CC2)o1 (stereo not drawn)
Second: CC(C)(C)c1cnc(CN2CCC(c3ccnn3CCO)CC2)o1
The “Percent Effect” value of the first is higher: -4.717% for the first, -7.147% for the second.

First: O=C(CCCc1ccc(F)cc1)N1C[C@@H](CN2CCOCC2)[C@@H](CO)C1
Second: CCNC(=O)c1nnc2ccc(N3CCOCC3)cc2n1
The “Percent Effect” value of the first is lower: -13.37% for the first, 17.66% for the second.

Going from O=C1CN(Cc2cnc3c(-c4ccccc4)cnn3c2)CCCN1 to O=C(NCc1ccccn1)N1CC=C(c2ccccc2)CC1, the “Percent Effect” value rises from -7.334% to 32.63%.

Compared with CNC(=O)[C@@H](C1CC1)N1CCC[C@H]1C(=O)NCC(C)C.Cl, COc1ncccc1NC(=O)N1CCCC(CNC(=O)OC(C)(C)C)C1 (stereo not drawn) is lower in “Percent Effect” value: 5.18% for the first, 1.374% for the second.

Compared with CN(CCN1CCCCCC1)C(=O)c1cc(CN2CCCC(O)C2)on1 (stereo not drawn), Cc1ccc(C(=O)N(C)CC(=O)N2CCCC2)c(C)c1 is higher in “Percent Effect” value: -22.76% for the first, -3.926% for the second.

First: CC(=O)Nc1c(C)cnn1Cc1cc(F)ccc1F
Second: CCc1c(C(=O)O)nnn1-c1ccc(C)cc1C
The “Percent Effect” value of the first is lower: -3.865% for the first, 82.86% for the second.

Compared with COc1ccc(C(=O)NCCCOC(C)c2ccccc2)c(OC)c1 (stereo not drawn), CC(OCCCNC(=O)c1cccnc1O)c1ccccc1 (stereo not drawn) is higher in “Percent Effect” value: 92.39% for the first, 95.41% for the second.

Going from O=C(NCCCN1CCc2ccccc2C1)c1cccnc1O to CS(=O)(=O)NCCCNC(=O)c1cccnc1O, the “Percent Effect” value falls from 6.847% to -1.609%.

First: COc1ccc(C(=O)NCCCNc2ncccn2)c(OC)c1
Second: COc1ccc(C(=O)NCCc2nnc3ccccn23)c(OC)c1
The “Percent Effect” value of the first is lower: -2.256% for the first, -1.311% for the second.

Going from COc1cc(CNC(=O)NCCCF)cc(Br)c1OC to Cc1ccc(CCNC(=O)NCCCC(N)=O)c(C)c1, the “Percent Effect” value falls from -2.867% to -5.264%.

Compared with CN(C(=O)Cn1nc(-c2ccc(F)cc2)oc1=O)c1ccccc1, CN(C(=O)CSc1ncc[nH]1)c1ccccc1 is higher in “Percent Effect” value: -62.32% for the first, 93.6% for the second.

Compared with CN(C(=O)CN1CCCC1Cc1ccccc1)c1ccccc1 (stereo not drawn), CC(=O)N1CCC2(C1)c1ccccc1S(=O)(=O)N2Cc1ccccc1 (stereo not drawn) is higher in “Percent Effect” value: 21.48% for the first, 103.8% for the second.

Going from CCN(CC)C(=O)CSc1ncc[nH]1 to CN(C(=O)CSc1ncc[nH]1)C1CC1, the “Percent Effect” value rises from 45.3% to 109.9%.

Compared with CCN(C(=O)CSc1ccc(C(F)(F)F)cn1)C1CC1, COc1ccc(NC(=O)CSC(F)(F)F)cn1 is higher in “Percent Effect” value: -14.79% for the first, 1.311% for the second.

First: O=C(NC[C@H]1Cn2c(-c3ccccc3)cnc2CO1)C1CCOCC1
Second: c1cc(-c2nnc([C@H]3CCN(C4CCOCC4)C3)o2)ccn1
The “Percent Effect” value of the first is lower: -9.795% for the first, -3.579% for the second.

Compared with Cn1c(-c2ccccc2Cl)nc2cc(C(=O)NCC3(C)COC3)cnc21, CC(C)(O)CCc1cccc(C(=O)NCc2cnn3cccnc23)c1 is lower in “Percent Effect” value: 7.504% for the first, 6.543% for the second.

First: CCCc1nccn1-c1cccc(C(C)O)c1 (stereo not drawn)
Second: CCN(Cc1ccc2c(c1)OCO2)C(=O)NC(C)Cn1cccn1 (stereo not drawn)
The “Percent Effect” value of the first is lower: 0.8056% for the first, 4.631% for the second.

Going from Cc1ccc(NC(=O)N2CCC(NC(=O)c3ccc(C)o3)CC2)cc1 to Cc1ccc(C(=O)NC2CCN(C(=O)Nc3ccncc3)CC2)o1, the “Percent Effect” value rises from -6.266% to 166.8%.

Compared with Cc1cc(C(=O)NC2CCN(C(=O)Nc3cccnc3)CC2)c(C)o1, Cc1ccc(C(=O)NC2CCN(C(=O)Nc3ccccn3)CC2)o1 is lower in “Percent Effect” value: 20.93% for the first, 4.828% for the second.

Going from Cc1ccc(C(=O)NC2CCN(C(=O)NCc3ccccn3)CC2)o1 to CCNC(=O)N1CCN(C(=O)c2cc(Cl)cc3cccnc23)CC1, the “Percent Effect” value falls from 118.1% to -12.31%.

First: Cc1ccc(C)c(OCCN(C)C(=O)C2CCCN2C(N)=O)c1C (stereo not drawn)
Second: COCCN1CCCC(c2ccnc3c(C(N)=O)cnn23)C1 (stereo not drawn)
The “Percent Effect” value of the first is lower: -6.745% for the first, 97.31% for the second.

Going from COc1ccc(C2CCCN2c2ccc(C#N)cn2)c(OC)c1 (stereo not drawn) to COc1ccccc1OCCN1CCCC(c2cc(C(N)=O)[nH]n2)C1 (stereo not drawn), the “Percent Effect” value falls from 3.649% to -3.836%.

Going from CCCN1CCC2(C1)c1ccccc1S(=O)(=O)N2C.O=C(O)C(F)(F)F (stereo not drawn) to CCCN1CCC2(C1)c1ccccc1S(=O)(=O)N2Cc1ccccc1.O=C(O)C(F)(F)F (stereo not drawn), the “Percent Effect” value rises from -10.43% to 16.14%.

Compared with CC(=O)N1CCC2(C1)c1ccccc1S(=O)(=O)N2C (stereo not drawn), O=C(c1coc2ccccc12)N1CCS(=O)(=O)CC1 is lower in “Percent Effect” value: 115.8% for the first, 0.973% for the second.

Compared with CCCN(CC(=O)OC)C(=O)c1sc(C)nc1C, Cc1nc2c(s1)C(N(C)C(=O)NCCCC(C)(C)CO)CCC2 (stereo not drawn) is lower in “Percent Effect” value: 1.933% for the first, -8.844% for the second.

Going from Cn1cnc2c1CCN(CCOc1ccc3c(c1)CCC(=O)N3)C2 to FC(F)(F)c1ccc(-c2n[nH]c3c2CN(CC2CCOC2)CC3)cc1 (stereo not drawn), the “Percent Effect” value rises from -6.768% to 2.824%.

Compared with Cc1ccc(CNC2(Cc3cc(C(C)(C)O)on3)COC2)o1, Cc1cc(N2CCOCC2)ccc1NC(C)c1nc(C(C)(C)C)no1 (stereo not drawn) is higher in “Percent Effect” value: -11.3% for the first, 111.3% for the second.

First: CCCC(=O)N1CCCC(c2cc3cccnc3c(O)n2)C1 (stereo not drawn)
Second: CCCC(=O)N1CCC(c2cc3cccnc3c(O)n2)CC1
The “Percent Effect” value of the first is higher: 167% for the first, 125.1% for the second.

Going from CCN(C)CC1CCN(C(=O)Nc2ccc(-c3cc[nH]n3)cc2)C1 (stereo not drawn) to CCCC(=O)N1CCC(c2cc[nH]n2)C1 (stereo not drawn), the “Percent Effect” value rises from 2.001% to 112.5%.

Compared with CCOC(=O)CCC(=O)N1CCC(Oc2ncccc2Cl)CC1, CCCC(=O)N1CCCC(c2ccccn2)C1 (stereo not drawn) is higher in “Percent Effect” value: 1.106% for the first, 152.5% for the second.

Going from Cn1ccc(C(=O)N2CCCC(c3cc4cccnc4c(O)n3)C2)n1 (stereo not drawn) to CCC(=O)N1CCCC(c2cc(Nc3ncccn3)nc(C)n2)C1 (stereo not drawn), the “Percent Effect” value falls from 126.9% to -9.589%.

Going from CN(Cc1ccon1)C(=O)C1CC(=O)N(Cc2cccnc2)C1 (stereo not drawn) to O=C(NCc1cccc(C(F)(F)F)c1)C(c1cccnc1)N1CCCC1 (stereo not drawn), the “Percent Effect” value falls from 3.448% to -10.57%.

First: Cc1cc(Cn2cncc(Br)c2=O)on1
Second: Cc1ccc(-n2nnc(C(=O)O)c2C)c(C)c1
The “Percent Effect” value of the first is lower: 0.4664% for the first, 89.24% for the second.

Compared with Cc1cccc(N2CCC(NCc3cnc(C4CCC4)s3)CC2)n1, NC(=O)c1cnn2c(C3CCCN(C4CCOCC4)C3)ccnc12 (stereo not drawn) is higher in “Percent Effect” value: 7.912% for the first, 143.8% for the second.

Going from Cc1nc(C(F)(F)F)nc(N2CCC3(CC2)CC(C(=O)O)N(C)C3)c1C (stereo not drawn) to COCc1c(C(=O)O)nnn1Cc1cccc(C(F)(F)F)c1, the “Percent Effect” value rises from -7.708% to 8.575%.

Going from CCOCCC(=O)N1CCCC(c2ncc[nH]2)C1 (stereo not drawn) to CS(=O)(=O)CC1CCCN(C(=O)Cn2cccc(C(F)(F)F)c2=O)C1 (stereo not drawn), the “Percent Effect” value rises from -13.21% to 2.203%.

Going from Cc1noc(C(C)Nc2ccc(N3CCOCC3)cc2C)n1 (stereo not drawn) to Cc1cc(N2CCOCC2)ccc1NC(C)c1nc(C(C)C)no1 (stereo not drawn), the “Percent Effect” value falls from 200.3% to 89%.

Going from CC(NCc1nnc2n1CCCC2)c1nc(C(C)(C)C)no1 (stereo not drawn) to CCN1CCN(c2ccc(NC(C)c3nc(C(C)C)no3)c(C)c2)CC1 (stereo not drawn), the “Percent Effect” value rises from 3.435% to 117.8%.

Compared with Cc1cc(OCC(=O)NC(C)c2ccc(N3CCOCC3)cc2)no1 (stereo not drawn), CCN1CCN(c2ccc(C(=O)NC(C)c3ccncc3)cc2)CC1 (stereo not drawn) is lower in “Percent Effect” value: -0.3596% for the first, -3.258% for the second.

Going from Cc1noc(C(C)Nc2ccc3oc(C(C)C)nc3c2)n1 (stereo not drawn) to Cc1noc(C(C)Nc2ccc3oc(C)nc3c2)n1 (stereo not drawn), the “Percent Effect” value rises from 8.094% to 8.533%.

Compared with Cc1cc(CN2CCN(C(C)c3nc(C(C)C)no3)CC2)no1 (stereo not drawn), Cc1ccc(C)c(-n2nnnc2SCN2CCCCC2=O)c1 is lower in “Percent Effect” value: 1.416% for the first, -6.055% for the second.

First: CCc1c(C(=O)O)nnn1-c1cccc(C)c1C
Second: CCc1c(C(=O)O)nnn1-c1cc(C)ccc1C
The “Percent Effect” value of the first is higher: 95.29% for the first, 72.77% for the second.

Compared with COCc1c(C(=O)NC2CCCC2)nnn1-c1ccc(C)cc1, CCc1c(C(=O)O)nnn1-c1cc(C)cc(C)c1 is higher in “Percent Effect” value: -4.164% for the first, 90.67% for the second.

Going from COc1cc(OC)c(-n2nnc(C(=O)O)c2C)cc1Cl to COc1cc(Cl)c(C)cc1-n1nnc(C(=O)O)c1C, the “Percent Effect” value rises from -3.799% to 4.448%.

Compared with Cc1c(C(=O)N2CCC2(C)C)nnn1-c1cccc2cccnc12, Cc1c(C(=O)O)nnn1-c1cccc2cccnc12 is lower in “Percent Effect” value: 0.9445% for the first, -7.776% for the second.

Going from CCc1cnc(N2C[C@H](OCc3csc(C)n3)[C@H]3COC[C@H]32)nc1.O=C(O)C(F)(F)F.O=C(O)C(F)(F)F to CN1CCC(N[C@@H]2CO[C@H](CNC(=O)c3cccs3)[C@H]2O)CC1, the “Percent Effect” value falls from 4.189% to -3.68%.

First: O=C(c1cn(CC(=O)N2CCc3[nH]cnc3C2)c2ccccc12)C1CC1
Second: NC(=O)Cn1ccnc1C1CCCN(CCSc2ccccc2)C1 (stereo not drawn)
The “Percent Effect” value of the first is higher: 1.32% for the first, 0.1316% for the second.

First: COc1cc(Cl)c(C)cc1-n1nnc(C(=O)O)c1-c1ccncc1
Second: NC(=O)c1cnn2c(C3CCN(CCO)CC3)ccnc12
The “Percent Effect” value of the first is lower: -11.88% for the first, 128.9% for the second.
